Measurements published in the supplement of paper PMC6555819.

These sequences were tested on RARg:RXRa (NR concentration 270 nM, RXRa partner concentration 90 nM) (assay: PBM binding z-score (relative to random genomic background probes); higher = stronger binding; sequences stand for … in GC…GCGATTGACAGCGTAGAATGAAGG).
Outline: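 Random background probes are the reference for binding z-scores. These scores derive from regression-normalized fluorescence on custom Agilent 4×180K protein-binding microarrays incubated 1 h with ligand-free nuclear receptor dimers. Binding was detected with antibodies against each partner (one per run).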

Row | Sequence | PBM binding z-score
1 | CGAACTAGGGCATCCAGGACAGTGAATACATTGA | 0.674
2 | TCGAATAGGTTAGTCGGGGCATTCAGCCAACATA | 0.415
3 | TCTGGGAGGACACGAAAGGTCAGAGCTCGACATC | 4.88
4 | CCGAGTAGGTTATGGGGCATACAGGCAACGGTGA | 0.575
5 | CAGCCTAGGTCAGGGCCAGTTTAGGAGGAACGTT | 3.06
6 | TAGCCTAGGTCAAGGGCCAGTATACCACGCGAAC | 4.09
7 | ACTAGTTGGTCAGCTGAGGTCATACACAATTCGG | 3.68
8 | CGTCCAAGGTCAAGGTCAGTCAAAGAGACTCGAA | 6.95
9 | AGTCAAAGTTCGTCTAGGTAACGTAAGATATGCT | 1.99
10 | CGTTAAAGTTCAACTAAGGTAACGTAAAGCACGC | 5.55
11 | ACTTACGGGTCAACGAGGGTATAGCACGCGTATA | 5.55
12 | ATCTCTAAGTAAAGATAGTTCAGTGAATGCAAAT | 0.945
13 | GATACAGGGTCAGCTAGAGGCTAGAGTATGGAAA | 5.74
14 | CCAGACAGGTGAGAAGGGAACTCAGCCTCGATTA | -0.0873
15 | CCTGCTAAGTCAATGGTCAGCTAAAGCAGCTCGC | -0.277
16 | CTACCAAGGTGAACAAGGTCGCTGATTACTATTC | 1.88
17 | CCTGCTAGGTCATGATCAGCTAATCTACAGTATG | 3.89
18 | TCTAGCAGGACAGAGGGTCACTCAAGAGGTACGG | 2.39
19 | ACTAGCAGGCCAAGTTTGGTTCACTCAAACAAAG | 0.163
20 | ATCTCTAGCTAACAAGTTCAGTGAAAGAGAGGAC | 0.734
21 | TCTATCAGGCCAGAGGGTCACTCAAGAGGTACGG | 2.92
22 | GTACCAAGGTGCATAGGTCGTTGATGAGTAGGCG | 0.769
